The supplement of paper PMC6609913
Counter-ions that a name gives are not always drawn. ± gives the standard deviation of the averaged measurements. Over roughly 1,300 compounds, “normalised cell viability” has its median near 1; the lowest 2% begin near 0.15. The sample as a whole holds a higher share of the lowest values than the screen did.

Tested on: V-C8 + BRCA2 (BRCA2-proficient hamster cells)
Assay: normalised cell viability (fraction of plate median); higher = more viable cells (less toxic)
Details: 5 µM
How it was run: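 BRCA2-deficient hamster V-C8 cells and BRCA2-restored V-C8 cells were plated in 96-well plates, and library drugs were added 24 h later at 5 μM in 100 μl medium. Exposure lasted 3 days in screen 1 and 6 days in screen 2, next to solvent-only wells. Viability was then read by resazurin assay, median-plate normalised and averaged across triplicate wells.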

| SMILES | normalised cell viability (treatment time: 3 days) | normalised cell viability (treatment time: 6 days) |
| --- | --- | --- |
| Cc1ccc(O)c([C@H](CCN(C(C)C)C(C)C)c2ccccc2)c1 [Tolterodine tartrate] | 1.05 ± 0.062 | 0.965 ± 0.053 |
| CN(C)CCOc1ccc(/C(=C(/CCCl)c2ccccc2)c2ccccc2)cc1 [Toremifene] | 0.822 ± 0.058 | 0.891 ± 0.027 |
| O=C1C=CC(=O)c2c1ccc1c2ccc2ccccc21 [Chrysene-1,4-quinone] | 1.024 ± 0.0027 | 1 ± 0.11 |
| C[n+]1ccccc1/C=N/O [Pralidoxime chloride] | 0.99 ± 0.036 | 0.9475 ± 0.0081 |
| C=CCOC(Cn1ccnc1)c1ccc(Cl)cc1Cl (centres undefined) [Enilconazole] | 0.985 ± 0.021 | 1.04 ± 0.013 |
| OC(CCCN1CCCCC1)(c1ccccc1)c1ccccc1 [Diphenidol hydrochloride] | 1.08 ± 0.066 | 1.05 ± 0.025 |
| OC(CCN1CCCC1)(c1ccccc1)C1CCCCC1 (centres undefined) [Procyclidine hydrochloride] | 0.981 ± 0.047 | 0.987 ± 0.012 |
| Cc1cn[nH]c1 [Fomepizole] | 1.07 ± 0.021 | 0.9639 ± 0.0076 |
| CN(Cc1ccc(C(C)(C)C)cc1)Cc1cccc2ccccc12 [Butenafine Hydrochloride] | 1.06 ± 0.05 | 0.982 ± 0.048 |
| CC/C(=C(\c1ccccc1)c1ccc(OCCN(C)C)cc1)c1ccccc1 [Tamoxifen citrate] | 0.878 ± 0.054 | 0.88 ± 0.021 |
| CCN(CC)CCOc1ccc(C(=C(Cl)c2ccccc2)c2ccccc2)cc1 [Clomiphene citrate (Z,E)] | 0.124 ± 0.0093 | 0.128 ± 0.013 |
| NC(N)=Nc1nc(CSCC/C(N)=N/S(N)(=O)=O)cs1 [Famotidine] | 1.16 ± 0.079 | 1.1 ± 0.096 |
| CC(C)(O/N=C(\C(=O)N[C@@H]1C(=O)N2C(C(=O)[O-])=C(C[n+]3ccccc3)CS[C@H]12)c1csc(N)n1)C(=O)O [Ceftazidime pentahydrate] | 1.03 ± 0.011 | 1 ± 0.039 |
| CC[C@H](c1ccc(O)cc1)[C@@H](CC)c1ccc(O)cc1 [Hexestrol] | 0.9735 ± 0.0097 | 0.944 ± 0.19 |
| CN(C)C(=O)C(CCN1CCC(O)(c2ccc(Cl)cc2)CC1)(c1ccccc1)c1ccccc1 [Loperamide hydrochloride] | 0.687 ± 0.041 | 0.67 ± 0.057 |
| C[C@@H]1C[C@H]2[C@@H]3C[C@H](F)C4=CC(=O)C=C[C@]4(C)[C@@]3(Cl)[C@@H](O)C[C@]2(C)[C@H]1C(=O)COC(=O)C(C)(C)C [Clocortolone pivalate] | 1.03 ± 0.27 | 0.899 ± 0.07 |
| CC(=O)c1ccc(S(=O)(=O)NC(=O)NC2CCCCC2)cc1 [Acetohexamide] | 1.22 ± 0.019 | 1.025 ± 0.0097 |
| COc1cc(OC)c(C(=O)CCCN2CCCC2)c(OC)c1 [Buflomedil hydrochloride] | 1.04 ± 0.096 | 1.07 ± 0.025 |
| COc1ccc(NS(=O)(=O)c2ccc(N)cc2)nn1 [Sulfamethoxypyridazine] | 0.879 ± 0.062 | 0.892 ± 0.069 |
| CC(C)C(=O)c1c(C(C)C)nn2ccccc12 [Ibudilast] | 0.987 ± 0.062 | 0.981 ± 0.061 |
| CCOC(=O)/C=C(C)/C=C/C=C(C)/C=C/c1c(C)cc(OC)c(C)c1C [Etretinate] | 1.01 ± 0.043 | 1.13 ± 0.071 |

| SMILES | normalised cell viability (treatment time: 3 days) | normalised cell viability (treatment time: 6 days) |
| --- | --- | --- |
| COc1ccc2cc(CCC(C)=O)ccc2c1 [Nabumetone] | 1.05 ± 0.12 | 1.02 ± 0.044 |
| Cc1cccc(N(C)C(=S)Oc2ccc3ccccc3c2)c1 [Tolnaftate] | 1.02 ± 0.027 | 1.04 ± 0.044 |
| CN[C@@H]1[C@H](O[C@H]2[C@H](O[C@H]3[C@H](O)[C@@H](O)[C@H](NC(=N)N)[C@@H](O)[C@@H]3NC(=N)N)O[C@@H](C)[C@]2(O)CO)O[C@@H](CO)[C@H](O)[C@H]1O [Dihydrostreptomycin sulfate] | 0.911 ± 0.07 | 0.983 ± 0.042 |
| CC(=O)OCC(=O)[C@@]12OC(C)(C)O[C@@H]1C[C@H]1[C@@H]3C[C@H](F)C4=CC(=O)C=C[C@]4(C)[C@@]3(F)[C@@H](O)C[C@@]12C [Fluocinonide] | 1.04 ± 0.017 | 1.06 ± 0.04 |
| CC(C)Oc1ccc2c(=O)c(-c3ccccc3)coc2c1 [Ipriflavone] | 0.993 ± 0.029 | 1.08 ± 0.11 |
| NCCNCCNCCNCCN [Tetraethylenepentamine pentahydrochloride] | 0.972 ± 0.03 | 1.01 ± 0.024 |
| CC(C(=O)O)c1ccc2c(c1)[nH]c1ccc(Cl)cc12 (centres undefined) [Carprofen] | 1.04 ± 0.11 | 1.04 ± 0.13 |
| Clc1ccc(CO/N=C(\Cn2ccnc2)c2ccc(Cl)cc2Cl)c(Cl)c1 [Oxiconazole Nitrate] | 1.07 ± 0.16 | 0.675 ± 0.12 |
| CC[C@H](C)C(=O)O[C@H]1CCC=C2C=C[C@H](C)[C@H](CC[C@@H]3C[C@@H](O)CC(=O)O3)[C@H]21 [Mevastatin] | 0.246 ± 0.0034 | 0.23 ± 0.011 |
| N[C@H]1CONC1=O [(S)-(-)-Cycloserine] | 1.04 ± 0.043 | 0.917 ± 0.29 |
| O=C1Cc2cc(CCN3CCN(c4nsc5ccccc45)CC3)c(Cl)cc2N1 [Ziprasidone  Hydrochloride] | 0.206 ± 0.016 | 0.23 ± 0.013 |
| COc1nc(C)nc(Cl)c1NC1=NCCN1 [Moxonidine] | 1.014 ± 0.0037 | 0.9963 ± 0.0028 |
| CCN(CC)C(=O)C1(c2ccccc2)CC1CN (centres undefined) [Milnacipran hydrochloride] | 0.956 ± 0.095 | 0.937 ± 0.048 |
| CCCCC(CC)CNC(=N)NC(=N)NCCCCCCNC(=N)NC(=N)NCC(CC)CCCC (centres undefined) [Alexidine dihydrochloride] | 0.143 ± 0.002 | 0.149 ± 0.011 |
| CCc1cccc2c3c([nH]c12)C(CC)(CC(=O)O)OCC3 (centres undefined) [Etodolac] | 0.922 ± 0.034 | 1.04 ± 0.084 |
| Clc1cnccn1 [2-Chloropyrazine] | 1.02 ± 0.036 | 1.02 ± 0.071 |
| CC(=O)CC(c1ccc([N+](=O)[O-])cc1)c1c(O)c2ccccc2oc1=O (centres undefined) [Acenocoumarol] | 0.92 ± 0.023 | 0.979 ± 0.053 |
| C[C@H]1O[C@@H](O[C@H]2[C@@H](O)C[C@H](O[C@H]3[C@@H](O)C[C@H](O[C@H]4CC[C@@]5(C)[C@H](CC[C@@H]6[C@@H]5C[C@@H](O)[C@]5(C)[C@@H](C7=CC(=O)OC7)CC[C@]65O)C4)O[C@@H]3C)O[C@@H]2C)C[C@H](O)[C@@H]1O [Digoxin] | 1.06 ± 0.036 | 1.07 ± 0.13 |
| Cc1ccnc2c1NC(=O)c1cccnc1N2C1CC1 [Nevirapine] | 1.03 ± 0.087 | 1.05 ± 0.047 |
| CC(C)(C)NC[C@H](O)c1ccc(O)c(CO)c1 [Levalbuterol hydrochloride] | 0.965 ± 0.089 | 1.004 ± 0.0069 |
| NS(=O)(=O)c1cc2c(cc1C(F)(F)F)NC(Cc1ccccc1)NS2(=O)=O (centres undefined) [Bendroflumethiazide] | 0.992 ± 0.096 | 1.03 ± 0.032 |

| SMILES | normalised cell viability (treatment time: 3 days) | normalised cell viability (treatment time: 6 days) |
| --- | --- | --- |
| O=C1[C@H](CC[C@H](O)c2ccc(F)cc2)[C@@H](c2ccc(O)cc2)N1c1ccc(F)cc1 [Ezetimibe] | 1.03 ± 0.04 | 1.08 ± 0.054 |
| C[C@H]1c2cccc(O)c2C(=O)C2=C(O)[C@]3(O)C(=O)C(C(N)=O)=C(O)[C@@H](N(C)C)[C@@H]3[C@@H](O)[C@@H]21 [Doxycycline hydrochloride] | 0.947 ± 0.025 | 0.982 ± 0.033 |
| C[C@@]1(O)CCOC(=O)C1 [Mevalonic-D, L acid lactone] | 1.09 ± 0.038 | 1.06 ± 0.054 |
| CN1C(C)(C)CCCC1(C)C [Pempidine tartrate] | 1.1 ± 0.035 | 1.007 ± 0.0034 |
| CC(C)(C)NC(=O)[C@@H]1C[C@@H]2CCCC[C@@H]2CN1C[C@@H](O)[C@H](Cc1ccccc1)NC(=O)[C@H](CC(N)=O)NC(=O)c1ccc2ccccc2n1 [Saquinavir mesylate] | 0.842 ± 0.061 | 0.952 ± 0.073 |
| OC[C@H]1O[C@@H](Oc2ccc(O)cc2)[C@H](O)[C@@H](O)[C@@H]1O [Arbutin] | 1.02 ± 0.05 | 0.979 ± 0.024 |
| Cc1cc(-c2ccccc2)nnc1NCCN1CCOCC1 [Minaprine dihydrochloride] | 1.1 ± 0.02 | 1.03 ± 0.048 |
| CC(C)(C)c1ccc(C(O)CCCN2CCC(C(O)(c3ccccc3)c3ccccc3)CC2)cc1 (centres undefined) [Terfenadine] | 0.118 ± 0.0067 | 0.103 ± 0.0052 |
| CN[C@H](CC(C)C)C(=O)N[C@H]1C(=O)N[C@@H](CC(N)=O)C(=O)N[C@H]2C(=O)N[C@H]3C(=O)N[C@H](C(=O)N[C@H](C(=O)O)c4cc(O)cc(O)c4-c4cc3ccc4O)[C@H](O)c3ccc(c(Cl)c3)Oc3cc2cc(c3O[C@@H]2O[C@H](CO)[C@@H](O)[C@H](O)[C@H]2O[C@H]2C[C@](C)(N)[C@H](O)[C@H](C)O2)Oc2ccc(cc2Cl)[C@H]1O [Vancomycin hydrochloride] | 0.177 ± 0.0067 | 0.17 ± 0.018 |
| CC[C@H](C)C(=O)O[C@H]1C[C@H](O)C=C2C=C[C@H](C)[C@H](CC[C@@H](O)C[C@@H](O)CC(=O)O)[C@H]21 [Pravastatin] | 0.969 ± 0.14 | 1.02 ± 0.089 |
| Nc1ccn([C@@H]2CS[C@H](CO)O2)c(=O)n1 [Lamivudine] | 0.335 ± 0.012 | 0.406 ± 0.023 |
| Nc1nc(NC2CC2)c2ncn([C@H]3C=C[C@@H](CO)C3)c2n1 [Abacavir Sulfate] | 1.04 ± 0.02 | 1.07 ± 0.034 |
| CC=CC1=C(C(=O)O)N2C(=O)[C@@H](NC(=O)[C@H](N)c3ccc(O)cc3)[C@H]2SC1 [Cefprozil] | 0.951 ± 0.071 | 0.908 ± 0.072 |
| Nc1ccc(S(=O)(=O)Nc2ccnn2-c2ccccc2)cc1 [Sulfaphenazole] | 1.07 ± 0.02 | 1.01 ± 0.041 |
| CC(C)(C(=O)O)c1ccc(C(O)CCCN2CCC(C(O)(c3ccccc3)c3ccccc3)CC2)cc1 (centres undefined) [Fexofenadine HCl] | 1.02 ± 0.051 | 1.04 ± 0.026 |
| CC[C@H](C)C(=O)O[C@H]1C[C@@H](C)C=C2C=C[C@H](C)[C@H](CC[C@@H]3C[C@@H](O)CC(=O)O3)[C@H]21 [Lovastatin] | 0.19 ± 0.015 | 0.153 ± 0.019 |
| CO/N=C(\C(=O)N[C@@H]1C(=O)N2C(C(=O)OC(C)OC(C)=O)=C(COC(N)=O)CS[C@H]12)c1ccco1 (some centres undefined) [Cefuroxime axetil] | 1.01 ± 0.057 | 1.04 ± 0.12 |
| CC1CC(OC(=O)c2ccccc2O)CC(C)(C)C1 (centres undefined) [Homosalate] | 1.03 ± 0.04 | 1.02 ± 0.074 |
| O=C1C(O)=C([C@H]2CC[C@H](c3ccc(Cl)cc3)CC2)C(=O)c2ccccc21 [Atovaquone] | 0.958 ± 0.012 | 0.922 ± 0.04 |
| NS(=O)(=O)c1cc(C2(O)NC(=O)c3ccccc32)ccc1Cl (centres undefined) [Chlorthalidone] | 1.1 ± 0.018 | 1.03 ± 0.079 |
